Screens deposited in PubChem by several laboratories.
ROMK primary = human ROMK K+ channel modulation, primary screen | Tet-inducible ROMK, thallium flux fluorescence; actives lie on both sides | 130,000 tested, 2% active | B-score at 10 µM | P48048;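 active = signal ratio slope over the read window, or its plate-corrected B-score, at least 3 SD from the plate mean, either direction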;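 note: B-score of the F/F0 ratio slope over 7 to 12 s after thallium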
bCat KO growth = beta-catenin-lacking colon tumor cell growth suppression | HCT116 beta-catenin knockout viability, CellTiter-Glo, 60 h; stronger effect = lower value | viability, % at 10 µM | 140,000 tested, 1.5% active | AID 818;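 active = viability at or under a set limit, the compound median less 4 SD, cut at about 6% in these data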;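 note: 0% = Hyamine 1622 control at 20 µM and 100% = untreated cell control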
p97 inhibitor = blocks human p97 ATPase activity; P55072; recombinant p97 ATPase, Kinase-Glo ATP luminescence, 3 h; inhibition, % at 8 µM; 220,000 tested, 0.42% active; AID 1481; in the data active = inhibition above about 15%;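 note: 0% = DMSO vehicle and 100% = wells lacking enzyme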
PTEN del growth = suppresses growth of cells with PTEN deletion. HCT116 PTEN-null viability, CellTiter-Glo, 60 h; stronger effect = lower value. viability, % at 10 µM. 140,000 tested, 1.2% active. AID 827;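 active = viability at or below a set limit, 4 SD under the median of all tested compounds, cut at about 3.7% in these data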;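 note: PTEN knockout HCT116 line with beta catenin targeted HCT116 as companion control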
INS promoter inh = TRM-6 insulin promoter activity inhibition; TRM-6 cells (human fetal islet line), insulin promoter-eGFP reporter, imaging; reporter expression induced with tamoxifen; inhibition, % at 2 µM; 130,000 tested, 0.9% active; AID 1273;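 active = inhibition above the mean plus 3 SD, with well images judged a real hit on visual review, cut at about 60% in these data, passing the limit was not always enough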
Lmaj promast = Leishmania major promastigote growth inhibition; Leishmania major promastigotes, resazurin fluorescence viability; inhibition, % at 10 µM; 200,000 tested, 9% active; AID 1063; in the data active = inhibition above about 50%;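 note: promastigotes grown with compound for 44 hours at 28 °C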
* hit, by the source's call; . = no result shown. A selection: hits, their analogues and other compounds. The true share with any hit is near 10%.

SMILES	ROMK primary	bCat KO growth	p97 inhibitor	PTEN del growth	INS promoter inh	Lmaj promast
CCOC(=O)c1cnc2c(C(=O)OC)cccc2c1NCc1ccco1	0.54	65	-5	72	50	51*
CCCS(=O)(=O)c1nc(S(=O)(=O)c2ccc(C)cc2)c(NCCN2CCOCC2)s1	.	86	0	90	-35	-5
CC12CCC(C(=O)NCc3cccnc3)(OC1=O)C2(C)C (stereo unspecified)	0.084	94	-5	96	62	-5
COc1ccccc1NC(=O)/C(C#N)=C/c1c(C)nn(-c2ccc(F)cc2)c1Cl	.	86	4	88	.	1
O=C(Cn1c(=O)n(Cc2ccco2)c(=O)c2c3c(sc21)CCCCC3)c1ccccc1	.	87	2	71	-44	13
Brc1cccc2sc(N3CCCC3)nc12	-0.47	.	1	.	27	-5
C/C(=N\NC(=O)C1COc2ccccc2O1)c1ccccn1 (stereo unspecified)	.	5.0*	2	5	.	99*
CCOc1cccc(OCCOCCN(C)C)c1	-0.041	99	0	95	0	-5
O=C(NCC1CCN(c2ccc(S(=O)(=O)N3CCOCC3)cc2)CC1)c1cccc(Cl)c1	-0.081	76	3	78	12	97*
COc1cc(CN2CCNC(=O)C2CC(=O)N2CCc3ccccc3C2)cc(OC)c1 (stereo unspecified)	-0.0025	.	6	.	-75	7
CC1CCN(c2nc(-c3cccnc3)nc3scc(-c4ccccc4)c23)CC1	-0.84	72	-2	63	-118	42
COc1cc(CNCCc2ccccc2)cc(Br)c1OCC(=O)Nc1ccccc1C	-0.27	.	-8	.	.	100*
O=C(Cc1ccccc1[N+](=O)[O-])NCCCN1CCOCC1	0.0035	.	0	.	.	0
O=C1CCCC2=C1C(c1ccc(Cl)cc1)n1c(s/c(=C\c3ccc4ccncc4c3)c1=O)=N2 (stereo unspecified)	.	32	-5	30	-18	98*
Cc1ccc(N2CCN(/N=C/c3c(C)nn(-c4ccccc4)c3Cl)CC2)cc1	0.38	80	1	93	-4	89*
CC(=O)N1CCN(c2cc(N3CCCC3)c(F)cc2[N+](=O)[O-])CC1	-0.31	.	1	.	.	2
Cc1cc(NC(=O)Cn2nc(C)c([N+](=O)[O-])c2C)no1	.	.	2	.	.	1
Cc1onc(-c2ccccc2)c1C(=O)N/N=C/c1cc2c(cc1Cl)OCO2	-0.44	96	2	95	.	100*
NC(=O)CSc1nnc(CSc2ncccn2)n1-c1ccccc1	1.4	.	2	.	.	3
CC1CC(C)CN(CCC(=O)Nc2cccc(Cl)c2)C1 (stereo unspecified)	-1.3	94	7	94	32	83*
CCc1ccccc1NC(=S)N(Cc1cccnc1)Cc1ccco1	-0.21	91	1	96	-14	99*
O=C(Nc1cccc(Cl)c1)N1CCN2C(=O)c3ccccc3C12c1ccccc1 (stereo unspecified)	.	80	0	61	0	98*
COC(=O)c1oc2ccc(Br)cc2c1NC(=O)CN1CCN(C)CC1	.	.	-4	.	-39	100*
Cc1ccc(NC2=C/C(=N/S(=O)(=O)c3cccs3)c3ccccc3C2=O)cc1C	-0.005	85	-3	88	-54	82*
COc1ccc(/C=C/c2nc3ccccc3n2C)cc1	0.62	.	-36	.	11	85*
SMILES	ROMK primary	bCat KO growth	p97 inhibitor	PTEN del growth	INS promoter inh	Lmaj promast
Cc1ccc(C(CC(=O)c2ccc(Cl)cc2)C(=O)O)cc1 (stereo unspecified)	.	.	3	.	31	0
Cc1ccc(C)c(NC(=O)C2(C)CC3c4ccccc4C2c2ccccc23)c1 (stereo unspecified)	.	78	2	83	15	-2
CCOC(=O)c1cnc2c(C)cccc2c1NCc1ccco1	-1.3	66	-1	62	68*	56*
COC(=O)c1cc(C(=O)N2CCOCC2)cc([N+](=O)[O-])c1	1.3	.	3	.	.	1
COc1ccc(CNS(=O)(=O)NCc2ccc(C)cc2)cc1	.	.	3	.	46	-2
CCOCCCNC(=O)C1CCCN1S(=O)(=O)c1ccc(Cl)cc1 (stereo unspecified)	-0.2	105	7	100	-7	93*
O=C(NCc1ccco1)c1cc([N+](=O)[O-])ccc1N1CCOCC1	.	.	5	.	.	-3
COc1ccccc1OCC(=O)N/N=C/C=C/c1ccc([N+](=O)[O-])o1	0.009	3.2*	1	2.6*	-161	100*
